Assay results published in PubChem BioAssay (Tox21).
“And” between values parts separate entries of the source, which are not always exact repeats. Equal entries are not always repeated. Records with an inconclusive call do not appear. A call without a number means that no potency is given here. The source made the active and inactive calls. Calls come from the whole dose curve.

Biological target: Estrogen receptor (Homo sapiens) (UniProt P03372)
Assay: qHTS assay to identify small molecule agonists of the estrogen receptor alpha (ER-alpha) signaling pathway in the presence of an antagonist (AID 1259383); note: nearly all actives have a fitted effect of over 15% in size; note: potency is the fitted concentration of half-maximal effect
Conditions: VM7Luc4E2 cells, ERE-luciferase, +ICI-182,780, 22 h; series mostly up to 92.4 µM
Procedure, shortened: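 In VM7Luc4E2 cells, 4,000 per well, compounds at 15 concentrations were co-incubated 22hr at 37C with 10.0nM final ICI-182,780. Luminescence from the stably transfected 4×ERE-luciferase reporter was recorded 30min after ONE-Glo addition.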

Chain of Estrogen receptor (Homo sapiens) (P03372 whole entry, looked up): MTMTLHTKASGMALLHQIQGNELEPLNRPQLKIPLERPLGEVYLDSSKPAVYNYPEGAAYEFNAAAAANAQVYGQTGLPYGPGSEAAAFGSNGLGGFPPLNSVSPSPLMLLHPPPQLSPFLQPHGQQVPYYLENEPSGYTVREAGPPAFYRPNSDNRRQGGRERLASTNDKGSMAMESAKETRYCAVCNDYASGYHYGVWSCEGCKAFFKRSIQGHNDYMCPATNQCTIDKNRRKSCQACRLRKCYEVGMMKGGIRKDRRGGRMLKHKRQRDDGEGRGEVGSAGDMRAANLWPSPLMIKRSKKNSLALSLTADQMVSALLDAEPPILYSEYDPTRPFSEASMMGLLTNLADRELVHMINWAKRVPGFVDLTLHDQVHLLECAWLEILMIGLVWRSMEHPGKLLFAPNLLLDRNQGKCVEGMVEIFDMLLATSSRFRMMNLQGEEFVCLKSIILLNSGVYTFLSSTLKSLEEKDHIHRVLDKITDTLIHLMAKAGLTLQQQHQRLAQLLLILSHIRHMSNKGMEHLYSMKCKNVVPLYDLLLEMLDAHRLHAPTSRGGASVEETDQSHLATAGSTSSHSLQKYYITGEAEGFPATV

Compound	Potency
COc1ccc(C(Cl)=C(c2ccc(OC)cc2)c2ccc(OC)cc2)cc1	15.3 µM (active) and 8.41 µM (active)
NS(=O)(=O)c1cc2c(cc1Cl)NCNS2(=O)=O	inactive
COc1ccc2c(c1)c(CC(=O)O)c(C)n2C(=O)c1ccc(Cl)cc1	inactive
O=c1[nH]cnc2c1ncn2[C@H]1CC[C@@H](CO)O1	inactive
Cc1ncc([N+](=O)[O-])n1CCO	inactive
CCc1nc(N)nc(N)c1-c1ccc(Cl)cc1	inactive
CN(C)C(=O)Nc1ccc(Cl)c(Cl)c1	inactive
CC12CCC(CC1)C(C)(C)O2	inactive
CCOc1ccc(NC(C)=O)cc1	inactive
CCCCC1(COC(=O)CCC(=O)O)C(=O)N(c2ccccc2)N(c2ccccc2)C1=O	inactive
CCCc1cc(=O)[nH]c(=S)[nH]1	inactive
CCOC(N)=O	inactive
CCN(CC)C(=O)c1cccc(C)c1	inactive
CCCCCCCC(=O)OCC(COC(=O)CCCCCCC)OC(=O)CCCCCCC	inactive
O=C1OC2(c3ccccc31)c1cc(Br)c(O)c(Br)c1Oc1c2cc(Br)c(O)c1Br	inactive
NC(=O)c1cccnc1	inactive
CN1[C@@H]2CC(OC(=O)[C@H](CO)c3ccccc3)C[C@H]1[C@@H]1O[C@@H]12 (stereo not given in full)	inactive
CN(C)CCOC(c1ccccc1)c1ccccc1	inactive
CC(=O)CCC(=O)O	inactive
Cc1c(C(=O)O)c(O)cc2c1C(=O)c1c(O)c([C@@H]3O[C@H](CO)[C@@H](O)[C@H](O)[C@H]3O)c(O)c(O)c1C2=O	inactive
CN1CCc2cccc3c2[C@H]1Cc1ccc(O)c(O)c1-3	inactive
CCCCCCCCCCCCCCCC[N+](C)(C)Cc1ccccc1	inactive
C=CCc1ccc(O)c(OC)c1	inactive
NC(CO)(CO)CO	inactive
CS(=O)(=O)OCCCCOS(C)(=O)=O	inactive
O=S1(=O)OC(c2ccc(O)cc2)(c2ccc(O)cc2)c2ccccc21	inactive
CC(C)C(=O)Nc1ccc([N+](=O)[O-])c(C(F)(F)F)c1	inactive

System: not listed separately
Assay: qHTS assay to identify small molecule agonists or antagonists of the thyroid stimulating hormone receptor (TSHR) signaling pathway - wild type cell line counter screen (AID 1259384)
Conditions: HEK293 wild type, cAMP HTRF counter-screen; series mostly up to 92.4 µM
Procedure, shortened: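 Wild-type HEK293 cells were plated 18 h at 37 C/5% CO2, pin-dosed with compound plus Ro20-1724 medium, held 30 min at room temperature, then given cAMP-d2 and anti-cAMP-cryptate; fluorescence was read after 1 h. Fifteen concentrations, triplicate.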

Compound	Potency
NS(=O)(=O)c1cc2c(cc1Cl)NCNS2(=O)=O	inactive
COc1ccc2c(c1)c(CC(=O)O)c(C)n2C(=O)c1ccc(Cl)cc1	inactive
O=c1[nH]cnc2c1ncn2[C@H]1CC[C@@H](CO)O1	inactive
Cc1ncc([N+](=O)[O-])n1CCO	inactive
CN(C)C(=O)Nc1ccc(Cl)c(Cl)c1	inactive
CCCCOC(=O)c1ccc(O)cc1	inactive
CC12CCC(CC1)C(C)(C)O2	inactive
CCOc1ccc(NC(C)=O)cc1	inactive
CCCCC1(COC(=O)CCC(=O)O)C(=O)N(c2ccccc2)N(c2ccccc2)C1=O	inactive
CCCc1cc(=O)[nH]c(=S)[nH]1	inactive
CCOC(N)=O	inactive
CCN(CC)C(=O)c1cccc(C)c1	inactive
CCCCCCCC(=O)OCC(COC(=O)CCCCCCC)OC(=O)CCCCCCC	inactive
NC(=O)c1cccnc1	inactive
CN1[C@@H]2CC(OC(=O)[C@H](CO)c3ccccc3)C[C@H]1[C@@H]1O[C@@H]12 (stereo not given in full)	inactive
CN(C)CCOC(c1ccccc1)c1ccccc1	inactive
CC(=O)CCC(=O)O	inactive
CN1CCc2cccc3c2[C@H]1Cc1ccc(O)c(O)c1-3	inactive
C=CCc1ccc(O)c(OC)c1	inactive
NC(CO)(CO)CO	inactive
CS(=O)(=O)OCCCCOS(C)(=O)=O	inactive
CC(C)C(=O)Nc1ccc([N+](=O)[O-])c(C(F)(F)F)c1	inactive
CCCCCCc1ccc(O)cc1O	inactive
